The panel holds about 83,000 compounds, 20% with a hit somewhere; the sample as a whole holds those more often.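 Treatment: one concentration, 48 hours, 96-well format. Scoring: percent growth, with anything below 10 considered active.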 Values without a mark were called inactive. Activity calls are given as the source filed them.
What was measured:
Test in all cases: NCI-60 one-dose screen, 48 h (100 = growth as untreated, 0 = no growth, -100 = all killed)
[1] = system: SK-MEL-2 melanoma; details: 10 µM unless noted
[2] = system: EKVX NSCLC; details: 10 µM unless noted
[3] = system: SN12C renal; details: 10 µM unless noted
[4] = system: UO-31 renal; details: 10 µM unless noted
[5] = system: TK-10 renal; details: 10 µM unless noted
[6] = system: ACHN renal; details: 10 µM unless noted
[7] = system: CAKI-1 renal; details: 10 µM unless noted
[8] = system: CCRF-CEM leukemia; details: 10 µM unless noted
[9] = system: RPMI-8226 leukemia; details: 10 µM
[10] = system: OVCAR-8 ovarian; details: 10 µM unless noted
[11] = system: OVCAR-5 ovarian; details: 10 µM unless noted
[12] = system: OVCAR-4 ovarian; details: 10 µM unless noted
[13] = system: IGROV1 ovarian; details: 10 µM unless noted
[14] = system: OVCAR-3 ovarian; details: 10 µM unless noted
[15] = system: HS 578T breast; details: 10 µM unless noted
[16] = system: NCI/ADR-RES ovarian; details: 10 µM unless noted
[17] = system: SK-OV-3 ovarian; details: 10 µM
[18] = system: A498 renal; details: 10 µM unless noted
[19] = system: MOLT-4 leukemia; details: 10 µM unless noted
[20] = system: SR leukemia; details: 10 µM unless noted

Row | SMILES | growth [1] | growth [2] | growth [3] | growth [4] | growth [5] [%] | growth [6] | growth [7] | growth [8] | growth [9] | growth [10] | growth [11] | growth [12] | growth [13] | growth [14] | growth [15] | growth [16] | growth [17] [%] | growth [18] | growth [19] | growth [20]
1 | CCCCCCCC/C=C\CCCCCCCCOc1cccc(CC(=O)NCC[N+]2(C)CCCCC2)c1 | 91.8% | 78.7% | 47.8% | 86.8% | 76.8 | 94.7% | 70.3% | 38.5% | 67.1% | 74.3% | 39.6% | 66.3% | -37% (active) | 89.9% | 73.9% | 102% | – | – | – | –
2 | Clc1ccc(C2=Nc3cccc4cccc(c34)N2)cc1Cl | 96.2% | 91.1% | 110% | 72.3% | 97.9 | 94.7% | – | 67.4% | 56.8% | 97.7% | 126% | 32.6% | 71.8% | 86% | – | 95.8% | 98.1 | – | – | –
3 | COc1cc(-c2nc(SC(C)C)nc(Nc3ccccc3C)c2C#N)cc(OC)c1OC | 103% | 102% | 104% | 86.3% | – | 101% | 94.1% | 103% | – | 103% | 99.1% | – | 104% | 121% | 104% | 109% | – | 88.4% | 110% | 110%
4 | COc1ccc(-c2c(-c3cc4c(c(OC)c3OC)OCO4)noc2N)cc1 | 63% | 40.5% | 44.4% | 57.4% | 66.3 | – | 37.6% | 11.7% | 17.3% | 32.1% | – | 55% | 46.3% | -38.1% (active) | 16% | 2.53% (active) | 16.2 | 35.8% | 36.6% | 10.9%
5 | O=C(O)c1ccccc1Oc1cc(-c2ccco2)nc(OCCBr)n1 | 111% | 94.5% | 94.7% | 86.6% | 103 | – | 90.7% | 87.1% | 123% | 103% | – | – | 106% | 105% | 98.1% | 105% | 103 | 99.3% | 98.5% | 102%
6 | COc1cc2cc(Oc3ccc(NC(=O)Nc4cccc(C(F)(F)F)c4)cc3)c(C)nc2cc1OCCN1CCCCC1 | -65.9% (active) | 27.5% | -88.9% (active) | -92.1% (active) | – | -73.3% (active) | -77.7% (active) | 1.49% (active) | – | – | 61.6% | -12.9% (active) | -31.2% (active) | -92.6% (active) | -53.6% (active) | 20.1% | – | 51% | -54.9% (active) | -19.4% (active)
7 | NS(=O)(=O)c1cc(Br)c2c(c1)S(=O)(=O)NCN2 | 102% | 120% | 104% | – | 110 | 111% | 94.9% | 99.7% | 106% | – | 112% | 120% | 115% | 99.3% | 110% | 135% | 115 | 115% | 87.5% | 88%
8 | Nc1nc(-c2ccnc(Cl)c2)nn1-c1nc2ccccc2s1 | 108% | 96.5% | 101% | 87% | – | 96.9% | 95% | 101% | – | 102% | 95.9% | 102% | 99.1% | 114% | 96.8% | 104% | – | 96.2% | 119% | 120%
9 | COc1cc2cc(Oc3ccc(NC(=O)Nc4ccc(Cl)c(C(F)(F)F)c4)cc3)c(C)nc2cc1OCCN1CCCCC1 | 95.3% | 15.8% | -84.7% (active) | -90.1% (active) | – | -100% (active) | 15.4% | 3.86% (active) | – | -34.4% (active) | 67.1% | -4.36% (active) | -47.2% (active) | -82.8% (active) | -44.5% (active) | 3.87% (active) | – | 64.2% | -37.2% (active) | -15.9% (active)
10 | CCN1CCN(c2ccc(Nc3ncc4ccc5ncn(C(C)C)c5c4n3)nc2)CC1 | -56.7% (active) | -6.84% (active) | 4.25% (active) | -5.17% (active) | – | 2.84% (active) | -10.7% (active) | 4.85% (active) | – | – | 4.92% (active) | 5.12% (active) | -4.82% (active) | – | -20.8% (active) | 2.06% (active) | – | -61.5% (active) | 2.48% (active) | 3.9% (active)
11 | Cc1ccccc1-n1nnc(C(=O)Nc2nc(-c3ccccc3)c(-c3ccccc3)s2)c1C | 89% [50 µM] | 69.8% [50 µM] | 79.2% [50 µM] | 86% [50 µM] | – | 84.6% [50 µM] | 63.5% [50 µM] | 63.5% [50 µM] | – | 67.9% [50 µM] | 96.5% [50 µM] | 58.1% [50 µM] | 89.9% [50 µM] | 79.8% [50 µM] | 46.7% [50 µM] | 84.3% [50 µM] | – | 104% [50 µM] | 67% [50 µM] | 69.5% [50 µM]
12 | O=C(C[Si](CC(=O)c1cccc(C(F)(F)F)c1)CC(=O)c1cccc(C(F)(F)F)c1)c1cccc(C(F)(F)F)c1 | 94.1% | 36.7% | 69.5% | 31.4% | – | 79.1% | 41.7% | 14.4% | 4.44% (active) | 90.9% | 91.4% | 88.3% | 48.3% | 37.8% | – | 78.4% | 98.3 | 60.4% | -19.2% (active) | 5.27% (active)
13 | CCN(CC)CCCNc1ccc(C)c2sc3ccccc3c(=O)c12 | 94% | 87.9% | 40.5% | 44.7% | – | 20.9% | 64.6% | 21.8% | 15.4% | 43.2% | 56.4% | 64.8% | 51.9% | 68.5% | – | 58.4% | 56.2 | – | 15.3% | -11.8% (active)
14 | O=c1c2c(=NCCN3CCCC3)cc3c(=O)n(CCCN4CCOCC4)c(=O)c4ccc(c(O)n1CCCN1CCOCC1)c2c4-3 | -27.2% (active) | -12.8% (active) | 4.69% (active) | 0.795% (active) | – | 2.23% (active) | 8.73% (active) | 1.35% (active) | – | 11.9% | -10.9% (active) | -49.1% (active) | 2.41% (active) | -8.68% (active) | -13.9% (active) | -2.98% (active) | – | -78.9% (active) | 2.58% (active) | 13.5%
15 | O=c1c2c(=NCCN3CCCC3)cc3c(=O)n(CCCN4CCOCC4)c(=O)c4c(-c5ccc(CN6CCCC6)cc5)cc(c(O)n1CCCN1CCOCC1)c2c4-3 | -40.8% (active) | -37% (active) | -25.5% (active) | -6.74% (active) | – | -4.38% (active) | 0.0079% (active) | -4.42% (active) | – | -10.7% (active) | -34.6% (active) | -50.7% (active) | -25.4% (active) | – | -26.3% (active) | -0.981% (active) | – | -85% (active) | 0.115% (active) | 3.49% (active)
16 | COc1cc(Cn2cc(F)c(=O)[nH]c2=O)cc(OC)c1 | 114% [50 µM] | 98.6% [50 µM] | 98.9% [50 µM] | 75.3% [50 µM] | – | 101% [50 µM] | 92.9% [50 µM] | 103% [50 µM] | – | 101% [50 µM] | 101% [50 µM] | 108% [50 µM] | 106% [50 µM] | 126% [50 µM] | 96.7% [50 µM] | 112% [50 µM] | – | 98.2% [50 µM] | 103% [50 µM] | 103% [50 µM]
